Measured values published in ChEMBL document CHEMBL3988442, “University of Dundee, Small-Polar-MMV Screening Library” (2021).
For some of these results: Results with a measured potency or affinity are listed apart.

Legend:
Set-up in all cases: scale not given: direction of the effect not stated beside the values
[1] = biological target: Protein translocase subunit SecA (Escherichia coli (strain K12)) (UniProt P10408); assay: Assay to Identify E. coli SecA ATPase Inhibitors; assay type: functional; details: 30 µM
[2] = biological target: T1, Ubiquitin-activating enzyme e1, putative (Leishmania donovani (strain BPK282A1)) (UniProt E9BSI1); assay: Leishmania donovani Ubiquitin Activating Enzyme (LdE1); assay type: functional; details: 30 µM
T1 sequence (whole entry): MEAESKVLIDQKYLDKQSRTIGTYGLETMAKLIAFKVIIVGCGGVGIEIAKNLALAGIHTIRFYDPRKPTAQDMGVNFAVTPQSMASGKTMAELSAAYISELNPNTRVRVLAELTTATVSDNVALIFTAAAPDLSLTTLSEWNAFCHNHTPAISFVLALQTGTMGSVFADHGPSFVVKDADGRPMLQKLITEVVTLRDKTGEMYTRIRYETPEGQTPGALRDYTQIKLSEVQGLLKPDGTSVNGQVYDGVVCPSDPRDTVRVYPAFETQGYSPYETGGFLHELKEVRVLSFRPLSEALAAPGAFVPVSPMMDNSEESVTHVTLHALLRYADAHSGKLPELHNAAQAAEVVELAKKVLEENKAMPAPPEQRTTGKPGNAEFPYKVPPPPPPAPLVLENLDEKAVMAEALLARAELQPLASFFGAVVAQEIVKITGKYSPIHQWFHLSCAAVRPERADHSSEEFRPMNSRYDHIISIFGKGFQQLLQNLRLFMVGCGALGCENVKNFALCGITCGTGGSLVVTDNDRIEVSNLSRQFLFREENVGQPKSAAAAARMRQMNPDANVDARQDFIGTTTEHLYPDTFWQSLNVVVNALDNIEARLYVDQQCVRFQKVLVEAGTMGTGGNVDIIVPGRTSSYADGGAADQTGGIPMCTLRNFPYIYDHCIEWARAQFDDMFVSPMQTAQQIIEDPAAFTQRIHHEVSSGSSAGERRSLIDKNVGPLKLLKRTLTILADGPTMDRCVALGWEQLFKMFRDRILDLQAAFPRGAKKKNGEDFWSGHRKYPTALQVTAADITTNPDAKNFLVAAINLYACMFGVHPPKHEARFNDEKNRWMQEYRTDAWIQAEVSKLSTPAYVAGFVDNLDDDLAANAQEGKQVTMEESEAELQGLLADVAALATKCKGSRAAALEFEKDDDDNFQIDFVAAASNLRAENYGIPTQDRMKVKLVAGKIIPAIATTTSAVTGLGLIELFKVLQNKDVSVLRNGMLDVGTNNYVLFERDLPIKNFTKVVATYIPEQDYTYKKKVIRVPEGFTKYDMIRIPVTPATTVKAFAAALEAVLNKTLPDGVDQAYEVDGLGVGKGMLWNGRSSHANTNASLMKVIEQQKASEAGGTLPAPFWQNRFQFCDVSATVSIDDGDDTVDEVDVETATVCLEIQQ

[3] = biological target: Sialic acid-binding Ig-like lectin 9 (Homo sapiens) (UniProt Q9Y336); assay: Hs-Siglec9 ALPHAscreen SOP 20170721; details: 10 µM
Trypanosoma cruzi = assay: Trypanosoma cruzi phosphomannomutase and mannose-1-phosphate guanylyltransferase assay; assay type: functional; details: 10 µM
[4] = biological target: T2, Arginase-2, mitochondrial (Homo sapiens) (UniProt P78540); assay: in vitro enzyme assay to detect the production of urea directly proportional to the activity of Arginase II; assay type: functional; details: 33.3 µM; further: in the data most compounds retested in dose-response had high values
T2 sequence (whole entry): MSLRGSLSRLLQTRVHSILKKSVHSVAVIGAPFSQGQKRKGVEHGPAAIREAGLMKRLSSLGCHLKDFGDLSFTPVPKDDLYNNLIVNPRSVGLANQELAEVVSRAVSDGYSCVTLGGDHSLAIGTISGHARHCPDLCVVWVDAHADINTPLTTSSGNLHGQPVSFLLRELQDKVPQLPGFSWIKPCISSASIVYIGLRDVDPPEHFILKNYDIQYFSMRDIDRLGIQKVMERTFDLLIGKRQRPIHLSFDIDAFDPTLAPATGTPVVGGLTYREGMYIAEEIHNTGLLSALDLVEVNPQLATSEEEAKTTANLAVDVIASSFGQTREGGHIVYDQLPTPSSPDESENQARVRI

[5] = biological target: T3, Proteasome subunit beta (Trypanosoma cruzi) (UniProt O96673); assay: Trypanosoma cruzi proteasome chymotrypsin-like activity (TcProtChymo) assay.; further: in the data most compounds retested in dose-response had high values; assay type: functional; details: 9.37 µM
T3 sequence (whole entry): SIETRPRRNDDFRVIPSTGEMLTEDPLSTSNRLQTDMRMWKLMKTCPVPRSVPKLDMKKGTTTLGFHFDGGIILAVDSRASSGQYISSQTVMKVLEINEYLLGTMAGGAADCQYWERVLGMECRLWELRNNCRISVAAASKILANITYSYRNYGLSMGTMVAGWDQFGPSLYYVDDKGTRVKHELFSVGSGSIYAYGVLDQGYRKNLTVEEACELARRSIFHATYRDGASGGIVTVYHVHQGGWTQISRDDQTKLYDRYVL

Homo sapiens = organism: Homo sapiens; assay: To identify inhibition of the IFN signalling (Jak-Stat) pathway via expression of an eGFP reporter gene under the control of an IFN-stimulated response element (ISRE) containing MxA promoter.; assay type: functional; details: 30 µM
[6] = biological target: T4, Tyrosyl-tRNA synthetase, putative (Trypanosoma cruzi (strain CL Brener)) (UniProt Q4DSP6); assay: Trypanosoma cruzi tyrosyl tRNA synthetase (TcYRS) _High Tyrosine SOP; assay type: functional; details: 30 µM; further: in the data most compounds retested in dose-response had high values
T4 sequence (whole entry): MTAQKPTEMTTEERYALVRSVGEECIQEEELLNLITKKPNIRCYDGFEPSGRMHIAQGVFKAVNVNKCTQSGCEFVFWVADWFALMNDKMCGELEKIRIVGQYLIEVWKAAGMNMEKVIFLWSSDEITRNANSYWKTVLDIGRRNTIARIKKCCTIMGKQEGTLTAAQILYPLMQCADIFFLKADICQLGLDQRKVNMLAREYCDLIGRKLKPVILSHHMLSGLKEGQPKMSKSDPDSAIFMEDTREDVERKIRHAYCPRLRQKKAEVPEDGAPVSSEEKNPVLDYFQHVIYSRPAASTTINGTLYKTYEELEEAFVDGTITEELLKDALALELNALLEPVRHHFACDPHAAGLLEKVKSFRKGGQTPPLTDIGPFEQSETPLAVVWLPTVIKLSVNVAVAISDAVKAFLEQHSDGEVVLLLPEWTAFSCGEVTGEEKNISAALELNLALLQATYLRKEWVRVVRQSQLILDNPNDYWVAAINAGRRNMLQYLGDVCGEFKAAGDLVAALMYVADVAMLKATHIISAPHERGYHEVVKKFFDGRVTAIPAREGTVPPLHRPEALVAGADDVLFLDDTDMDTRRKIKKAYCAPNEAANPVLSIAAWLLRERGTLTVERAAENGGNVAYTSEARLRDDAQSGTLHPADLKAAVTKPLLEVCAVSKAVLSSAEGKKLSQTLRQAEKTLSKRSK

[7] = biological target: T4, Tyrosyl-tRNA synthetase, putative (Trypanosoma cruzi (strain CL Brener)); assay: Trypanosoma cruzi tyrosyl tRNA synthetase (TcYRS) SOP; assay type: functional; details: 30 µM
[8] = biological target: Chromo domain-containing protein 1 (Saccharomyces cerevisiae (strain ATCC 204508 / S288c) (Baker's yeast)) (UniProt P32657); assay: ScCHD-1 Enzyme Inhibition Assay; assay type: functional; details: 30 µM; further: in the data most compounds retested in dose-response had high values
Chromo domain-containing protein 1 (Saccharomyces cerevisiae (strain ATCC 204508 / S288c) (Baker's yeast)), sequence (P32657 whole entry, the tested form may be a part): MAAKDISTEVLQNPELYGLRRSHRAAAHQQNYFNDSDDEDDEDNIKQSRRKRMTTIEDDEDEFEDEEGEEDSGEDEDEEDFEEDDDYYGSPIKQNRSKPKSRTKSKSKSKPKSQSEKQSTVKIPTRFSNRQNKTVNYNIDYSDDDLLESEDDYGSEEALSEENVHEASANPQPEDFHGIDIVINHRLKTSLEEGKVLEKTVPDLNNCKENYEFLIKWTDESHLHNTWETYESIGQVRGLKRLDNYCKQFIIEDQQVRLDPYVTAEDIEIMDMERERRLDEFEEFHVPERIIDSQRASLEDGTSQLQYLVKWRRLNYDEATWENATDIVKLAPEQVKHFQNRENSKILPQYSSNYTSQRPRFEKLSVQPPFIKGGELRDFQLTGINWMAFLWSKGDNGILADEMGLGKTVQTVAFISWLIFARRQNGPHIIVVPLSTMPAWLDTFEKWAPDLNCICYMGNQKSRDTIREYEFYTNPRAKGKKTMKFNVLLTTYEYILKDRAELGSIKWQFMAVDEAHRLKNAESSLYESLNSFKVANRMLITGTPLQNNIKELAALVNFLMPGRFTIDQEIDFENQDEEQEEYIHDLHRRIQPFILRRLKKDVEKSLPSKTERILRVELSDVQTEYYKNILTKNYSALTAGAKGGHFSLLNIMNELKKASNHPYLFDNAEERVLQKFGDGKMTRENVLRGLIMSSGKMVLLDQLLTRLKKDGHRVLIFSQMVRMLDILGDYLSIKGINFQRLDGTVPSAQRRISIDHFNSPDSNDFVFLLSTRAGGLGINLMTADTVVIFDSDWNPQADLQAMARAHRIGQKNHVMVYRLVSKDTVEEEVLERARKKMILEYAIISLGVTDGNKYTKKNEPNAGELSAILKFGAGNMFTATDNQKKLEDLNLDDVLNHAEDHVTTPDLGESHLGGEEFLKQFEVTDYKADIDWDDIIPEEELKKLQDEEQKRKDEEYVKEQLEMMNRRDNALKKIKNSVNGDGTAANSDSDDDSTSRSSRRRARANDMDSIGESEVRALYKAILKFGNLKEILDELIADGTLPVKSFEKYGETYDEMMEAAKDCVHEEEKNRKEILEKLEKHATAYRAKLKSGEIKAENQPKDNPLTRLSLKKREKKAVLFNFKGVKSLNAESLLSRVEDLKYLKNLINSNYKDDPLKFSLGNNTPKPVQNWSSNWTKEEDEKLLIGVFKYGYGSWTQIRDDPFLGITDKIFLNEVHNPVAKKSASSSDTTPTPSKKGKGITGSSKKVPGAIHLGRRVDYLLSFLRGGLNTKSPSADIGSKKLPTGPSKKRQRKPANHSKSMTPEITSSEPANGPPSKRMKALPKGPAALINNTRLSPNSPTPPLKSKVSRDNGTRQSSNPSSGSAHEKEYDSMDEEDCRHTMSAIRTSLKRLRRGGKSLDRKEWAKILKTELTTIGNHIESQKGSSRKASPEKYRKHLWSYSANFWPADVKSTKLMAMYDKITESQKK

Protein translocase subunit SecA (Escherichia coli (strain K12)), sequence (P10408 whole entry): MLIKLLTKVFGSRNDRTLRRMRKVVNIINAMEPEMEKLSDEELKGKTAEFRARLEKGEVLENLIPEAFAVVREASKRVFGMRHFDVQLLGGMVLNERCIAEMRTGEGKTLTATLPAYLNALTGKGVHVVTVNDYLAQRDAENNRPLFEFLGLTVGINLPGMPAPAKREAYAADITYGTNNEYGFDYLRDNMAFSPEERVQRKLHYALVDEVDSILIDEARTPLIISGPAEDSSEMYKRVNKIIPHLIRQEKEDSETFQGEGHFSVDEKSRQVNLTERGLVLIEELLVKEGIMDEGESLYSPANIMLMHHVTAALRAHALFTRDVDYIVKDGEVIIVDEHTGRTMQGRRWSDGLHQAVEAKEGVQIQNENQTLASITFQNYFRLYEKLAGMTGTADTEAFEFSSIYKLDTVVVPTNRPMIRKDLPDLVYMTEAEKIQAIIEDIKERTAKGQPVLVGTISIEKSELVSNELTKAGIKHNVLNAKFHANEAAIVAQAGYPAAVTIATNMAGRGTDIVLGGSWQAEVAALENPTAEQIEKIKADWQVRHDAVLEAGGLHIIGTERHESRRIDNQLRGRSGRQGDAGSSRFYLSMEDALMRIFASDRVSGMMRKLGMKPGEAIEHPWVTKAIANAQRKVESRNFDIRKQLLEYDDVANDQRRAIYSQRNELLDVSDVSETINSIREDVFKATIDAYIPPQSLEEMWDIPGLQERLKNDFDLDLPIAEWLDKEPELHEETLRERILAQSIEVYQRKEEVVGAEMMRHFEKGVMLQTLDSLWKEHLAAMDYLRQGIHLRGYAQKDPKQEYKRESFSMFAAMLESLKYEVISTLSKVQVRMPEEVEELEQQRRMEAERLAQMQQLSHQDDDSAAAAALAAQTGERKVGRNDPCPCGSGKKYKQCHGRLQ
Sialic acid-binding Ig-like lectin 9 (Homo sapiens), sequence (Q9Y336 whole entry): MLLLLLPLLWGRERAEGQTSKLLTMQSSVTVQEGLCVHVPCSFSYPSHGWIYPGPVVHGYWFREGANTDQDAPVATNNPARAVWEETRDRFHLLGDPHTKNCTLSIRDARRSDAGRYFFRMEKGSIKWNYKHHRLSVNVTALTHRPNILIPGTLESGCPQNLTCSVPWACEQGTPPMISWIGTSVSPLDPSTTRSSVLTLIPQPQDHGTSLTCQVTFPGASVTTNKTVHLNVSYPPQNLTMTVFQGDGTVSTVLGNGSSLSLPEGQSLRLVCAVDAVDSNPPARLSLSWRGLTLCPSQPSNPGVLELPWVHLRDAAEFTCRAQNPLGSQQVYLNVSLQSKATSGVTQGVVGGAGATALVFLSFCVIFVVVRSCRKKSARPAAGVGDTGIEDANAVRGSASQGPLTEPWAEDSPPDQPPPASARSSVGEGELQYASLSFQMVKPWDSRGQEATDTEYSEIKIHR

| SMILES | Percent Effect [1] | Percent Effect [2] | Percent Effect [3] | Percent Effect (Trypanosoma cruzi) | Percent Effect [4] | Percent Effect [5] | Percent Effect (Homo sapiens) | Percent Effect [6] | Percent Effect [7] | Percent Effect [8] |
| --- | --- | --- | --- | --- | --- | --- | --- | --- | --- | --- |
| Cc1nc(CN2CCC3(CC2)NC(=O)CC3c2ccccc2)cs1 (stereo not given) | -3.5% | -1.3% | -0.193% | 0.375% | -0.913% | 9.19% | 4.58% | 8.7% | 12.5% | -9.48% |
| CC(C)NC(=O)C1CN(C(=O)c2ccco2)CC12CCOCC2 (stereo not given) | -1.7% | 9.09% | -6.62% | 3.41% | 3.24% | 10.2% | -3.41% | 8.95% | 12.8% | -4.15% |
| CCNC(=O)c1ccc(CNCc2c(C)nn(C)c2N(C)C)cc1 | -4.63% | 21.3% | 1.18% | 5.62% | -0.444% | 22.3% | 2.98% | 4.74% | 12.8% | -11.6% |
| COc1ccc(OC)c(C2CCN(Cc3nc(C)n4ccccc34)C2)c1 (stereo not given) | -4.56% | -2.7% | 16.9% | 2.81% | 17.1% | 17.8% | 17.9% | 13.3% | 26.8% | -3.48% |
| Cc1cc(CN(C)C(=O)c2ccc(F)cc2Br)no1 | -3.65% | 10.3% | -16.2% | -5.35% | -1.23% | 15.3% | 28.1% | 3.35% | 10.8% | -3.45% |
| Cc1cnc(CN2CCCC(c3cc(C(F)(F)F)[nH]n3)C2)cn1 (stereo not given) | -4.31% | 2.67% | 2.93% | -2.21% | 3.55% | 2.97% | 10.5% | 4.74% | 17.9% | -4.75% |
| O=C(NCCN1CCCCC1)c1ccoc1 | -6.92% | 7.79% | -0.674% | -7.28% | -2.66% | 4.21% | 14.7% | -2.94% | 0% | -4.75% |
| Cc1ccsc1CN(C)Cc1nc2c(cnn2C)c(=O)[nH]1 | 0.7% | 15.4% | -7.51% | 0.845% | 2.05% | 10.7% | 27.3% | 7.18% | 18.1% | -3.14% |
| CCn1nc(C)c(CCNC(=O)C2CCCN(CC(N)=O)C2)c1C (stereo not given) | -8.24% | 8.11% | 27.7% | 9.02% | 9.44% | 5.14% | 12.5% | 10.1% | 17.1% | -5.53% |
| CCN1C(=O)CCCC12CCCN(C(=O)c1cnccn1)C2 (stereo not given) | -2.55% | 3.9% | 1.16% | -0.75% | -2.28% | 2.49% | 14.1% | 2.9% | 7.5% | -6.78% |
| Cn1ncc(C(=O)N2CCCC(n3cccn3)C2)c1C1CC1 (stereo not given) | -4.48% | 10.7% | 0.531% | -3.61% | 3.1% | 11.6% | 8.56% | 2.63% | 5.13% | -7.06% |
| COCC(=O)N1CCC(c2cc(C(F)(F)F)n3ccnc3n2)CC1 | -4.74% | 17.3% | 7.36% | 3.75% | 0.885% | 9.85% | 5.45% | 3.17% | 15% | -24.5% |
| Cc1nc(C2CCCN2Cc2ncc(C(C)C)o2)no1 (stereo not given) | -0.503% | 2.67% | -1.37% | -0.803% | -0.444% | 1.44% | 13.4% | -1.58% | -5.13% | -7.52% |
| Cc1nsc(NC(=O)N2CCN(Cc3ccc(F)cc3)C(=O)C2)n1 | -3.7% | -10.8% | -0.0827% | -0.291% | 3.85% | 4.45% | 5.1% | 2.66% | 2.44% | 3.97% |
| CCn1nc(C)c(CCNC(=O)C2CCCN(C(=O)N(C)C)C2)c1C (stereo not given) | -5.72% | 0% | -0.0434% | -2.04% | 1.05% | 14.6% | 8.52% | 3.72% | 4.88% | -3.32% |
| CC(C)c1cc(CNC(=O)N2CCC(Cc3cnn(C)c3)C2)on1 (stereo not given) | -5.49% | 10.3% | -6.83% | 5.92% | -1.23% | 4.69% | 4.85% | 1.44% | 8.43% | -5.54% |
| O=C(NCc1nn(-c2ccccc2)c2c1CCC2)N1CCSCC1 | -6.8% | -2.56% | -13.1% | 12.7% | -1.64% | 7.25% | 15.5% | 2.39% | 13.2% | -7.59% |
| Cc1nc(CN2CCCC(CCNS(C)(=O)=O)C2)c[nH]1 (stereo not given) | -6.15% | 0% | 1.08% | -0.873% | 3.85% | 1.71% | 7.77% | 3.72% | 9.76% | -0.429% |
| CCn1ccnc1CNCC1CCN(CC(O)c2ccccc2)CC1 (stereo not given) | -3.91% | -5.13% | -9.4% | 5.92% | 11.9% | -2.13% | 4.15% | 3.35% | 6.02% | -1.13% |
